The target of assay [1] is Glucocorticoid receptor (Homo sapiens) (UniProt P04150). The experiment in a line: qHTS assay for small molecule antagonists of glucocorticoid receptor signaling (AID 588533; active = well fitted inhibition curve with a large enough effect in the signal ratio, with a control signal flat, not every such curve was filed as active; the % refers to the signal ratio;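 note: cells stimulated with 2 nM dexamethasone as agonist; % is set by controls: 0 for no effect and ±100 for the full control effect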). Put shortly:
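Antagonist-mode qHTS: compound titrations added to GRE-bla HeLa cells, then dexamethasone 2 nM final; 18 h, 37 C. CCF4 FRET fluorescence normalized to dexamethasone and DMSO; IC50 from Hill fit.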
A general note: qHTS replaces the single test concentration by a dilution series.

The target in assay [2] is Peroxisome proliferator-activated receptor gamma (Homo sapiens) (UniProt P37231). Kind of assay: qHTS assay for small molecule agonists of peroxisome proliferator-activated receptor gamma signaling (AID 588536; active = well fitted curve in the direction sought with a large enough effect in the signal ratio, with a control signal flat, not every such curve was filed as active; the % refers to the signal ratio;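 note: 0% = DMSO basal wells and 100% = rosiglitazone at 2 µM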). Summed up:
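HEK293 UAS-bla reporter line, 1% charcoal/dextran FBS; titration, 16 h, 37 C; CCF4 loading 2 h RT; fluorescence 460/530 nm. Normalized to rosiglitazone 2 uM = 100%, DMSO = 0%.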

For assay [3] the target is unchanged. The experiment in a line: qHTS assay for small molecule antagonists of peroxisome proliferator-activated receptor gamma signaling (AID 588537; active = well fitted inhibition curve with a large enough effect in the signal ratio, with a control signal flat, not every such curve was filed as active; the % refers to the signal ratio;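 note: reporter cells co-stimulated with 50 nM rosiglitazone agonist during compound treatment; % of control where 0% means no effect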). Put shortly:
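PPAR-gamma-UAS-bla HEK293 cells (3000/well, 1% charcoal/dextran-stripped FBS) were preincubated 6-6.5 h at 37 C, given titrated compounds, then stimulated with 50 nM rosiglitazone for 16 h. Beta-lactamase activity was read with CCF4 dye; IC50 came from Hill fits.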

Assay [4] concerns the target Vitamin D3 receptor (Homo sapiens) (UniProt P11473). Kind of assay: qHTS assay for small molecule agonists of vitamin D receptor signaling (AID 588543; calls by dose curve;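 note: 0% = DMSO basal and 100% = reference agonist control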). Summed up: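 β-lactamase reporter, VDR-UAS-bla HEK293T, agonist mode. Cells plated 5 h at 37 °C, compound titration 16 h at 37 °C, CCF4 dye 2 h RT, ratio 460/530 nm. Hill fit → EC50, efficacy vs 50 nM 1α,25-(OH)2D3.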

Assay [5] addresses Thyroid hormone receptor beta (Homo sapiens) (UniProt P10828). Kind of assay: qHTS assay for small molecule agonists of thyroid hormone receptor beta signaling (AID 588545; calls by dose curve; note: potency is the fitted concentration of half-maximal effect;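 for activation: 0% = DMSO only and 100% = 10 nM T3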). Summed up: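 Stimulation of a TR-driven beta-lactamase reporter was quantified in GripTite HEK 293 cells. Compound series ran for 18 hrs; curves were normalized to T3 and DMSO controls and fitted to yield EC50.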

A short description of assay [6]: qHTS assay for environmental chemicals that activate the Aryl hydrocarbon Receptor (AhR) signaling pathway (AID 651777). Note: % of control where 0% means no effect; nearly all actives have a fitted effect of over 15% in size. To be noted: 1A2-DRE human hepatoma cells, luciferase, 24 h; activation: stronger effect = higher value. Put shortly: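 Luminescence (One-Glo, 30 min, room temperature) reports AhR-driven luciferase in stably transfected human hepatoma cells bearing DRE and CYP1A2 promoter. Cells (1,200/well) were treated with compound for 24 hr at 37 C in qHTS format.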

Assay [7] concerns the target Peroxisome proliferator-activated receptor alpha (Homo sapiens) (UniProt Q07869). Kind of assay: qHTS assay for small molecule agonists of the peroxisome proliferator-activated receptor alpha (PPARalpha) signaling pathway (AID 651778). Note: % of control where 0% means no effect. To be noted: PathHunter PPARalpha complementation, chemiluminescence, 6 h; max response: stronger effect = higher value. Summed up: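 Cells plated at 2,000/well and held overnight at 37 C, 5% CO2, then compound added by pin tool for 6 hr; after PathHunter detection reagent and 60 min at room temperature, chemiluminescence from enzyme complementation was read.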

Assay [8] in a line: qHTS assay for small molecule agonists of the antioxidant response element (ARE) signaling pathway measured by Nrf2-dependant transcriptional activity - cell viability counter screen (AID 720653; active = well fitted curve in the direction sought with a large enough effect in the repeat runs; an effect the other way counts as inactive or inconclusive; note: % is set by controls: 0 for no effect and ±100 for the full control effect). To be noted: ARE-bla HepG2 viability, CellTiter-Glo ATP luminescence, 16 h; max response: stronger effect = lower value. Summed up:
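ARE-bla HepG2 cells (2,000/well) rested 5 hrs at 37C/5% CO2, then exposed to compounds in DMSO for 16 hrs. Viability was read in the same wells as intracellular ATP by luminescence, 30 min at room temperature after reagent addition.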

The nature of assay [9]: qHTS assay for cell viability of HEK293 cells (AID 743288). Note: % is set by controls: 0 for no effect and ±100 for the full control effect; nearly all actives have a fitted effect of over 50% in size. To be noted: ATP luminescence (CellTiter-Glo), 18 h; max response: stronger effect = lower value. Put shortly:
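Environmental chemicals tested in qHTS format against parental HEK293 cells; 18 h treatment, 37 C; read-out ATP luminescence (CellTiter-Glo), 30 min RT development.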

A short description of assay [10]: qHTS assay for cell viability of the p53RE-bla HCT-116 cell line (AID 743292). Note: % is set by controls: 0 for no effect and ±100 for the full control effect; nearly all actives have a fitted effect of over 55% in size. Summed up: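 ATP-based luminescent viability (CellTiter-Glo, 30 min RT) after 16 h compound treatment at 37 C of p53RE-bla HCT-116 cells, seeded at 4,000 cells/well and rested 5 h before dosing.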
For assay [11], the target named is Nuclear receptor subfamily 1 group I member 2 (Rattus norvegicus) (UniProt Q9R1A7). Kind of assay: qHTS assay for small molecule activators of the rat pregnane X receptor (rPXR) signaling pathway (AID 651751; call rule not given here; note: 0% is about no effect). As to conditions: rPXR reporter cells, luciferase (One-Glo), 24 h.
Sequence of Nuclear receptor subfamily 1 group I member 2 (Rattus norvegicus) (Q9R1A7 whole entry, looked up): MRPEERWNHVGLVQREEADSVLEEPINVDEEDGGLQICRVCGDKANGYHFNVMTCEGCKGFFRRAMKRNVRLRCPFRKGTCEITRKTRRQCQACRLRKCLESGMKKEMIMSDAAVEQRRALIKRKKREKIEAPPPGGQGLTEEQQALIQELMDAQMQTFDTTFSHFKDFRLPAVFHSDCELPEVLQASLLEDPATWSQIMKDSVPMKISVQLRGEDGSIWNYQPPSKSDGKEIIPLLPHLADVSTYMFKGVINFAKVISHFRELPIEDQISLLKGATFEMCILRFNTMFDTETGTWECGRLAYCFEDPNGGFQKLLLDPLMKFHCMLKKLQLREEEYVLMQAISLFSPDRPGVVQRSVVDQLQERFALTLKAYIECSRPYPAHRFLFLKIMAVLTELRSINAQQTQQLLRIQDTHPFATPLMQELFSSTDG
A short description of assay [12]: qHTS assay for small molecule antagonists of peroxisome proliferator-activated receptor delta signaling (AID 588535).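 Note: cells co-treated with a PPAR-delta agonist as stimulator during compound exposure.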 To be noted: HEK293T PPARd-UAS-bla, beta-lactamase FRET ratio, 18 h; 460 nm channel. Put shortly: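 GeneBLAzer PPAR-delta-UAS-bla HEK293T cells in medium with 2% charcoal/dextran FBS were preincubated 5 hrs at 37 C, then given compounds, incubated 18 hrs at 37 C, and read by CCF4 beta-lactamase fluorescence; IC50 from Hill fits.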

Assay [13] can be described thus: qHTS assay for small molecule agonists of retinoid X receptor alpha signaling (AID 588544). As to conditions: HEK293T RXRa-UAS-bla, beta-lactamase reporter, 18 h; 530 nm emission.
The nature of assay [14]: qHTS assay for small molecule antagonists of retinoid X receptor alpha signaling (AID 588546; active = well fitted inhibition curve with a large enough effect in the signal ratio, with a control signal flat, not every such curve was filed as active; the % refers to the signal ratio;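 note: cells stimulated with 9-cis-retinoic acid as agonist; % is set by controls: 0 for no effect and ±100 for the full control effect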). As to conditions: HEK293T RXRa-UAS-bla, beta-lactamase ratio, antagonist mode; measured here: W530 green channel, cytotoxicity proxy. Put shortly: (§1)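 Beta-lactamase reporter inhibition, read as CCF4 fluorescence ratio (ex 405, em 460/530 nm) after 2 h at RT. HEK293T UAS-bla cells, 2500/well, were stimulated with 9-cis-RA at 500 or 100 nM final alongside test compound for 18 h at 37 C.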

A short description of assay [15]: qHTS assay for small molecule activators of the p53 signaling pathway (AID 651743; active = well fitted activation curve with a large enough effect in the signal ratio, not every such curve was filed as active; the % refers to the signal ratio; note: potency is the fitted concentration of half-maximal effect; for activation: series mostly up to about 92 µM; % of control where 0% means no effect). To be noted: HCT-116 p53RE-bla, beta-lactamase FRET ratio, 16 h; activation: stronger effect = higher value. Summed up: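 p53RE-bla HCT-116 cells with a stably integrated beta-lactamase reporter under p53 response elements were plated, rested 5 hours at 37 C/5% CO2, then exposed to compounds in DMSO for 16 hours at 37 C. LiveBLAzer B/G FRET substrate was read after 2 hours at room temperature.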

The nature of assay [16]: qHTS assay for small molecule activators of the nuclear factor-kappa B (NF-kB) signaling pathway (AID 651749; active = well fitted activation curve with a large enough effect in the signal ratio; the % refers to the signal ratio; note: potency is the fitted concentration of half-maximal effect; for activation: series mostly up to about 77 µM; % of control where 0% means no effect). As to conditions: NF-kB-bla ME-180 cells, beta-lactamase FRET ratio, 16 h; activation: stronger effect = higher value. Put shortly:
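ME-180 cells stably carrying a beta-lactamase reporter under an NF-kB response element were exposed to compound or DMSO vehicle for 16 hr at 37C, 5% CO2. Pathway activation was read by FRET, since reporter expression disrupts FRET.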

Assay [17] in a line: qHTS assay for small molecule agonists of the antioxidant response element (ARE) signaling pathway measured by Nrf2-dependant transcriptional activity (AID 720636; active = well fitted curve in the direction sought with a large enough effect in the repeat runs; an effect the other way counts as inactive or inconclusive; note: % of control where 0% means no effect). Summed up:
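Nrf2-dependent transcription read as ONE-Glo luciferase signal from ARE-luc HepG2 reporter cells after 16 hr compound treatment at 37 C, 5% CO2, in assay medium with 1% dialyzed FBS.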

Assay [18] has as its target Glucocorticoid receptor (Homo sapiens) (UniProt P04150). The experiment in a line: qHTS assay for small molecule agonists of glucocorticoid receptor signaling (AID 588532; active = well fitted curve in the direction sought with a large enough effect in the signal ratio, with a control signal flat; the % refers to the signal ratio;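 note: 100% = dexamethasone at 0.1 µM and 0% = DMSO only wells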). As to conditions: HeLa MMTV-bla, beta-lactamase ratio, agonist, 18 h; stronger effect = higher value; percent of dexamethasone control, DMSO zero. Summed up:
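Titration series, up to 92 uM, applied to GRE-bla HeLa cells for 18 h at 37 C. Detection by CCF4 FRET substrate after 2 h at RT.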

Assay [19] concerns the target Retinoic acid receptor RXR-alpha (Homo sapiens) (UniProt P19793). The experiment in a line: qHTS assay for small molecule antagonists of retinoid X receptor alpha signaling (AID 588546).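 Note: cells stimulated with 9-cis-retinoic acid as agonist; % is set by controls: 0 for no effect and ±100 for the full control effect.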 As to conditions: HEK293T RXRa-UAS-bla, beta-lactamase ratio, antagonist mode. Put shortly:
as §1

The nature of assay [20]: qHTS assay for small molecule activators of the human pregnane X receptor (PXR) signaling pathway (AID 720659; call rule not given here; note: 0% is about no effect).

Values joined by “and” are separate entries in the source; they are usually repeats but may differ in a detail not shown here. Identical values can stand only once. Results filed as inconclusive are left out. Active and inactive are the calls of the source. Unless noted, calls come from the whole dose curve; as a rule, active = well fitted curve in the direction sought with a large enough effect; inconclusive = small, poorly fitted or top-dose-only effect, or another doubt; inactive = no such curve, though single readings can be large; an effect the other way counts as inactive or inconclusive.

Sequence of Retinoic acid receptor RXR-alpha (Homo sapiens) (P19793 whole entry, looked up): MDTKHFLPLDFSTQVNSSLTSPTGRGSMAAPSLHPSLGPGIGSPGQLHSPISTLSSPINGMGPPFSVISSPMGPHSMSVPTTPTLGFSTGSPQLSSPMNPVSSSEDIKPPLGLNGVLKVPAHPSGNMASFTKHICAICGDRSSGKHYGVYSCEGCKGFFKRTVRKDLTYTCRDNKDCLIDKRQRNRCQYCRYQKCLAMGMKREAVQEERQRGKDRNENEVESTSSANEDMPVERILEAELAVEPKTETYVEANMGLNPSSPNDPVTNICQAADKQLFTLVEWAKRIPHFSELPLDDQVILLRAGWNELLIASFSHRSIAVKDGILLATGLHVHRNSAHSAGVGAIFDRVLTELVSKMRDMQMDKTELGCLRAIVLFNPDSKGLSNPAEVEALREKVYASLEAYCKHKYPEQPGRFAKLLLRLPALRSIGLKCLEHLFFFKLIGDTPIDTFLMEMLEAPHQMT
Sequence of Vitamin D3 receptor (Homo sapiens) (P11473 whole entry, looked up): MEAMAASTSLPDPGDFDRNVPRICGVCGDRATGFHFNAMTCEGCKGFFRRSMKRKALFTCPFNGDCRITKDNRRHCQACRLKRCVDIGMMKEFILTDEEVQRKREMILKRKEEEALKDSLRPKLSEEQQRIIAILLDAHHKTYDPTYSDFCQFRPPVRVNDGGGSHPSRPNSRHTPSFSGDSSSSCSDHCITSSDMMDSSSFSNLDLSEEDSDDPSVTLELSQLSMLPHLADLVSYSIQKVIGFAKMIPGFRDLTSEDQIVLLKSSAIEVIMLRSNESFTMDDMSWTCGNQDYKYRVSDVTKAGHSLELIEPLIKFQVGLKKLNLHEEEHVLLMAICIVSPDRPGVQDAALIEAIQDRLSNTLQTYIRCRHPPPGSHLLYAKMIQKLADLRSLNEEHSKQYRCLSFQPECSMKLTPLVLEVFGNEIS
Sequence of Peroxisome proliferator-activated receptor gamma (Homo sapiens) (P37231 whole entry, looked up): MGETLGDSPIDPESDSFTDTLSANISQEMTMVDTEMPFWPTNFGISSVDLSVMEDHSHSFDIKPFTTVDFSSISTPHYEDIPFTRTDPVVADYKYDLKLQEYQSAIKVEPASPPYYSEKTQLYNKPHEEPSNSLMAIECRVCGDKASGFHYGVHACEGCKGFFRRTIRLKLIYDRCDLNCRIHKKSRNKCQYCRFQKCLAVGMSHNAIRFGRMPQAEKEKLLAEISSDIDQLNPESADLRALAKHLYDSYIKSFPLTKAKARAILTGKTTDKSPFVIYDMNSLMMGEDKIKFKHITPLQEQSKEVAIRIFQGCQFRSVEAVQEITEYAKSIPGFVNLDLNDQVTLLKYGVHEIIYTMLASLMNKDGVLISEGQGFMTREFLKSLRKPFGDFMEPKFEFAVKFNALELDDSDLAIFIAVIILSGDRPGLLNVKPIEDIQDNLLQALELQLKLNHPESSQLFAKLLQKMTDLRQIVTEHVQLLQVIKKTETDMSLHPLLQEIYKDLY
Sequence of Glucocorticoid receptor (Homo sapiens) (P04150 whole entry, looked up): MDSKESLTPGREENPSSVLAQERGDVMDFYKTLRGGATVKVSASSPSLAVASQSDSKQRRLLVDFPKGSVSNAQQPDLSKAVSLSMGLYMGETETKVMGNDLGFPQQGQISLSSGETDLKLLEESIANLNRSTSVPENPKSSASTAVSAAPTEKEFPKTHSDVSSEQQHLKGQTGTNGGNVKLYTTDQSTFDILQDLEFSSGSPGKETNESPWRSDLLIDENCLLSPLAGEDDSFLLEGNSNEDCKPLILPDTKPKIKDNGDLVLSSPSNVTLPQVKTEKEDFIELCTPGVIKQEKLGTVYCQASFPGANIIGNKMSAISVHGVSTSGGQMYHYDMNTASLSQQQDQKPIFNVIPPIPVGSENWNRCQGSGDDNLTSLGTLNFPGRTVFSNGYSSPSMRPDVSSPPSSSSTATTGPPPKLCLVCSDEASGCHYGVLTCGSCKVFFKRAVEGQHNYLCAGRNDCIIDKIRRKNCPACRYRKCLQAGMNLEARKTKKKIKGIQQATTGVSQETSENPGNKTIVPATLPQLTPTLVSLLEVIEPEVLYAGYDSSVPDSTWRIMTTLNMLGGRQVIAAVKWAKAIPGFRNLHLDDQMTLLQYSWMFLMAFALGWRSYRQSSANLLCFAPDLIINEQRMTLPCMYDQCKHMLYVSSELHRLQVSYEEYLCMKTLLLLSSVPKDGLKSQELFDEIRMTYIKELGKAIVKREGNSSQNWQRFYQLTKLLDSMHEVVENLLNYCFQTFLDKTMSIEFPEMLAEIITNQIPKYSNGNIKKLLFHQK
Sequence of Peroxisome proliferator-activated receptor alpha (Homo sapiens) (Q07869 whole entry, looked up): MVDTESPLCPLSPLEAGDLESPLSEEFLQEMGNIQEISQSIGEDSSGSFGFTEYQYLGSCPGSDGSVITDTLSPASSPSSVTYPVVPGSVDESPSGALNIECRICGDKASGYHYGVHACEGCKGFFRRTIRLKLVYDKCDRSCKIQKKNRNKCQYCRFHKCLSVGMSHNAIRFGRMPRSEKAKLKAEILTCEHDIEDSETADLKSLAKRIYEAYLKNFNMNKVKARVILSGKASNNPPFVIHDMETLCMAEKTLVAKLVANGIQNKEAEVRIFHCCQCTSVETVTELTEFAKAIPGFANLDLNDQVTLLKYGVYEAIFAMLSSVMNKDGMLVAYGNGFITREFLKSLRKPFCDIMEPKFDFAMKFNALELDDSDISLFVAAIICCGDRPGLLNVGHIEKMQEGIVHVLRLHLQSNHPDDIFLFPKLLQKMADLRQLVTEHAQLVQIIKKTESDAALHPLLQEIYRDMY
Sequence of Thyroid hormone receptor beta (Homo sapiens) (P10828 whole entry, looked up): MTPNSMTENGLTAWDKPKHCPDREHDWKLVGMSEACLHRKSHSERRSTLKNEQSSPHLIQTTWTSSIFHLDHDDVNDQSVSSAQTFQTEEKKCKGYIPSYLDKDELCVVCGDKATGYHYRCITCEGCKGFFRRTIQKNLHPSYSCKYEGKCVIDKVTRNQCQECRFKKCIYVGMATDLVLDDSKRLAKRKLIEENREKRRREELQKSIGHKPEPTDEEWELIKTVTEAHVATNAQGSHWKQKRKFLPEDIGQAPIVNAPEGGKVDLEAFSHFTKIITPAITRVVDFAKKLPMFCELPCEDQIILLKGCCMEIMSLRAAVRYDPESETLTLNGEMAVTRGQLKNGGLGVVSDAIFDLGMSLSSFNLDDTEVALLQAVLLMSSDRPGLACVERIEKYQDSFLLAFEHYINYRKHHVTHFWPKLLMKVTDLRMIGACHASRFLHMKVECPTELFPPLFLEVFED

Turning to `S=C(S)NCCNC(=S)S`, the Potency result in assay [1], in [3], in [5] and in assay [10] was “inactive” each time. The compound was called inactive in assay [2] and in assay [4]. The activation in [6] was 0.998% (inactive). Moreover, the max response in assay [7] was 0.0068% (inactive); in [8], -0.0675% (inactive); in [9] it was -6.97% (inactive); in assay [11], -0.407% (inactive).

Turning to `CCNc1nc(N)nc(Cl)n1`, the max response in [12] was 34.2%; in [13], -5.45% and -6.57%; in assay [14], -17.5% and -16.5%; in [7], -2.09% (inactive) and -1.78% (inactive); in assay [8], -7.89% (inactive) and -3.73% (inactive); in assay [11], -3.95% (inactive) and -0.52% (inactive). The compound was classed as inactive in assay [4]. For the same compound, the Potency result in assay [5], in [17] and in assay [10] was “inactive” throughout. Further, the activation in assay [15] is -2.48% (inactive) and -1.49% (inactive); in assay [16] it was -0.704% (inactive) and -0.787% (inactive).

`CCNc1nc(NC(C)CC)nc(OC)n1` (centres undefined): the results for the activation in assay [18] and in assay [6] were -21% (inactive) and 2.63% (inactive), respectively. For the same compound, the Potency entry in assay [1], in [3], in assay [5], in assay [17] and in [10] was “inactive” in each case. For the same compound, the call in [2], in assay [4] and in [20] was inactive. Also, the max response in assay [13] is -13.5%; in [14], -8.46%; in assay [19], 7.45% (inactive); in [8], 16.1% (inactive); in assay [11], 1.4% (inactive).

With `COC(=O)c1ccc(I)cc1S(=O)(=O)NC(=O)Nc1nc(C)nc(OC)n1`, the activation is 7.01% (inactive) in assay [18], -2.48% (inactive) in assay [15] and 2.67% (inactive) in [6]. Moreover, the Potency result in assay [1], in assay [3], in [5], in [17] and in [10] was “inactive” each time. Also, the compound was called inactive in assay [2], in [4] and in assay [20]. The max response was -6.12% in [13]; -4.15% in [14]; -12.1% (inactive) in assay [19]; -0.424% (inactive) in assay [7]; -4.44% (inactive) in assay [8]; -13.7% (inactive) in assay [9]. In assay [11], the max response is 3.28% (inactive).

For `C=C(C)C(=O)OCCOCCOCCOC(=O)C(=C)C`, the activation is 9.85% (inactive) in [18], -4.46% (inactive) in assay [15], -1.62% (inactive) in assay [16] and -1.22% (inactive) in assay [6]. For the same compound, the Potency result in [1], in assay [3], in [5], in [17] and in assay [10] was “inactive” throughout. In addition, the call in [2], in assay [4] and in assay [20] was inactive. Besides, the max response is 1.13% in assay [13]; 3.38% in [14]; 4.6% (inactive) in assay [19]; -0.929% (inactive) in [7]; -16.9% (inactive) in assay [8]; -8.3% (inactive) in [9]. For the same compound, in assay [11], the max response was -0.564% (inactive).

For `CS(=O)(=O)c1ccc(Cl)cc1`, the Potency result in assay [1], in assay [5], in assay [17] and in assay [10] was “inactive” in each case. In addition, the max response was 15.6% in assay [12]; 0.314% in assay [13]; -4.7% in [14]; -18.5% (inactive) in assay [19]; -0.188% (inactive) in [7]; 0.283% (inactive) in [8]. The results for the max response in assay [9] and in assay [11] were -17.3% (inactive) and 3.76% (inactive), respectively. For the same compound, the outcome in assay [4] and in [20] was inactive. Also, the activation in assay [6] was 0.81% (inactive).

`Nc1ccc(Nc2ccccc2)cc1`: the Potency result in assay [1] and in assay [10] was “inactive” each time. Besides, the result in assay [2] was inactive. Besides, the max response in assay [14] was -6.58%; in assay [19], -27.9% (inactive); in assay [7], -0.422% (inactive); in assay [8] it was 14.3% (inactive); in assay [9], -17.7% (inactive); in assay [11], 8.87% (inactive). Further, the activation is 0.195% (inactive) in assay [16] and 5.3% (inactive) in [6].

Turning to `N#CSCSc1nc2ccccc2s1`, the call in assay [4] was inactive. Also, the Potency entry in assay [17] was “inactive”.

With `CCCCCCC(C)OC(=O)COc1nc(F)c(Cl)c(N)c1Cl` (centres undefined), the call in assay [4] was inactive. Also, the values for the activation in assay [15] and in assay [16] were -6.58% (inactive) and 3.49% (inactive), respectively. Also, the max response was 25.7% (inactive) in [7], 17% (inactive) in [8] and -29.6% (inactive) in assay [9]. Besides, in [17], the Potency entry is “inactive”.

For `c1cc2ccc3ccc4ccc5cccc6c(c1)c2c3c4c56`, the Potency in assay [5] is 25.1 µM (active); in assay [15], 35.5 µM (active); in assay [16] it was 39.8 µM (active). Besides, in assay [6], the activation is 6.27% (inactive). Besides, the max response in [7] is -2.73% (inactive); in [8], -17.1% (inactive); in [9], -3.62% (inactive); in assay [11], 0.241% (inactive). The Potency entry in assay [10] is “inactive”.

The values above are taken from PubChem BioAssay (NCATS).
